Laboratory results as given in PubChem BioAssay AID651703 (Broad Institute, 2012).
Among all 1,200 compounds or so, about 970 (81%) were called active. How the calls were made is not given here. So high a share suggests a set chosen from earlier hits. Not all results are given here. Measured potencies and affinities stand elsewhere.

What follows are molecules tested against Transforming acidic coiled-coil-containing protein 3 (Homo sapiens) (UniProt Q9Y6A5) (assay: inhibition of ARNT PAS-B/TACC3 complex formation – biochemical, AlphaScreen, cherry-picked samples, confirmation (AID 651703;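 further: TACC3 partner is the GST-tagged E629A mutant dimer; hits lower the signal meaning they disrupt ARNT binding to TACC3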)). Details: AlphaScreen His-ARNT PAS-B / GST-TACC3 binding, luminescence; series mostly up to 68 µM.

outcome, inactive:
Clc1ccc(SCc2cc(N3CCOCC3)nc(-c3ccccn3)n2)cc1, CCOc1cc(/C=N/Nc2ncc(C)c(=O)[nH]2)ccc1O, O=C1C2CCCCN2C(=O)N1CCCCN1CCN(c2cccc(Br)c2)CC1 (stereo unspecified), O=C(CCC(=O)c1cccs1)OCc1nnc(-c2ccccc2)o1, CCc1c(C)nc(Nc2nc(C)c3ccc(OC)cc3n2)[nH]c1=O, CCN(C(=O)CSc1nccn1C)c1cccc2ccccc12, COc1cc2c(cc1OC)C(Cc1ccccc1[N+](=O)[O-])=NCC2, O=C(Nc1nnc(-c2ccccc2)s1)c1cc(-c2ccccc2)on1, CCSc1nnc(NC(=O)C2CCCCC2C(=O)O)s1 (stereo unspecified), CC(C)NC(=O)Nc1cccc2c1O[C@H](CN(C)C(=O)Nc1ccc(C(F)(F)F)cc1)[C@@H](C)CN([C@@H](C)CO)C2=O, C[C@H]1CN([C@@H](C)CO)C(=O)Cc2cc(NC(=O)Nc3cccc4ccccc34)ccc2O[C@H]1CN(C)CC1CCCCC1, C[C@@H]1CN([C@@H](C)CO)C(=O)c2cc(NC(=O)C3CC3)ccc2O[C@H]1CN(C)C(=O)Nc1ccc(F)cc1, C[C@H](CO)N1C[C@H](C)[C@@H](CN(C)C(=O)Nc2ccc3c(c2)OCO3)Oc2ccc(NC(=O)CCN3CCOCC3)cc2CC1=O, C[C@@H]1CN([C@H](C)CO)C(=O)Cc2cc(NC(=O)Nc3cccc4ccccc34)ccc2O[C@@H]1CN(C)Cc1ccc(C(=O)O)cc1, COCCCN=Cc1c(-c2ccccc2)[nH]n(-c2nc3ccccc3s2)c1=O, COc1ccc(-c2[nH]ncc2/C=N\NC(=O)c2cccs2)cc1OC, C#CCOc1ccc(OC)cc1C(c1c(C)[nH][nH]c1=O)c1c(C)[nH][nH]c1=O, CCOc1ccc(Cl)cc1C(c1c(C)[nH][nH]c1=O)c1c(C)[nH][nH]c1=O, CCCN(C)C[C@@H]1Oc2ncc(C#CCC(C)C)cc2C(=O)N([C@@H](C)CO)C[C@H]1C, O=C(O)c1ccccc1-c1ccccc1C(=O)Nc1ccc2c(c1)[nH]c(=O)c1ccccc12, O=C(Nc1nc2ccccc2s1)c1cc(-c2ccccc2)on1, Cc1onc(-c2c(Cl)cccc2Cl)c1C(=O)Nc1ccc(N2CCOCC2)cc1, Cc1ccc(C(=O)Oc2ccc(/C=C3\C(=N)N4N=C(N5CCOCC5)SC4=NC3=O)cc2)cc1, O=C1CCN(Cc2ccccc2)C=C1c1ccc(C(F)(F)F)cc1, Cc1cccc(Oc2nc(-c3ccccn3)nc3ccccc23)c1, Nc1cc2cccnc2cc1Cl, O=C(C[C@H]1C=C[C@@H](NC(=O)Nc2ccc3c(c2)OCO3)[C@H](CO)O1)NCc1ccc(Cl)cc1, N#CC1=C(N)Oc2n[nH]c(-c3ccccn3)c2C1c1c(F)cccc1Cl (stereo unspecified), CCN(CC)C(=O)[C@H]1C[C@H](CC(=O)NCc2ccc(OC)c(OC)c2)C(=O)N2CCc3c([nH]c4ccc(Cl)cc34)[C@]12C, CN1CCN(S(=O)(=O)c2cccc(C(=O)Nc3sccc3C(N)=O)c2)CC1, O=C(NCC1CCCCC1)c1cc(-c2ccccc2)on1, COC(=O)c1sc(N)c(C(=O)OC)c1Cn1ncc(Cl)c(Cl)c1=O, Cc1ccccc1CNC(=O)c1cc(-c2ccccc2)on1, CC1=NN(c2ccccc2C)C(=O)C1, COc1cc(NC(=O)C(=O)Nc2ccc3nc4n(c(=O)c3c2)CCCCC4)cc(OC)c1OC, O=C(C[C@H]1C[C@H]2c3cc(NC(=O)NC4CCCCC4)ccc3O[C@H]2[C@H](CO)O1)NCc1ccccc1, CN(C)c1ccc2c(c1)[C@@H]1C[C@@H](CC(=O)N3CCOCC3)O[C@@H](CO)[C@@H]1O2, Clc1nssc1=Nc1nncs1, COCCNC(=O)C[C@@H]1C[C@H]2c3cc(NC(=O)C4CCOCC4)ccc3O[C@H]2[C@H](CO)O1, COc1ccccc1OCc1nc(C#N)c(NCCCn2ccnc2)o1, Cc1c(CC(=O)NCCCCCC(=O)O)c(=O)oc2cc3occ(-c4ccccc4)c3cc12, Cc1c(CCC(=O)O)c(=O)oc2c(C)c3occ(-c4ccc(Cl)cc4)c3cc12, Cc1coc2c(C)c3oc(=O)c(CCC(=O)N[C@@H](C)C(=O)N[C@@H](Cc4ccccc4)C(=O)O)c(C)c3cc12, COc1ccc(N(C(C)=O)c2nc3ccccc3[nH]2)cc1, Cc1cc(C)n(S(=O)(=O)c2ccc(Cl)cc2)n1, O=C(CCc1ccccc1)Nc1nnc(-c2ccccn2)o1, CC(=O)Nc1ccc2nc3ccccc3nc2c1, Cc1ccc(NC(=O)c2cc(-c3ccccc3)on2)cn1, Cc1ccc(C2CCN(C(=S)Nc3cccc(C)c3)C2)cc1 (stereo unspecified), CO[C@H]1CN(C)C(=O)c2cc(NC(=O)NC3CCCCC3)ccc2OC[C@H](C)N(CC2CC2)C[C@@H]1C, CCCNC(=O)Nc1ccc2c(c1)OC[C@H](C)N(C(=O)c1ccccc1F)C[C@@H](C)[C@@H](OC)CN(C)C2=O, CO[C@@H]1CN(C)C(=O)c2cc(NC(=O)c3ccccc3)ccc2OC[C@@H](C)N(C(=O)C2CC2)C[C@H]1C, Cc1cccc(NC(=O)c2cc(-c3ccccc3)on2)n1, O=C(Nc1ccc2ccccc2n1)c1cc(-c2ccccc2)on1, CN1/C(=N\O)c2cccc3cccc1c23, O=C(C[C@@H]1C[C@@H]2c3cc(NC(=O)C4CCOCC4)ccc3O[C@@H]2[C@H](CO)O1)NCc1cccnc1, CC(C)NC(=O)N1[C@H](CO)[C@@H]2c3ccccc3NC[C@@H]21, O=C(Nc1ncc(-c2ccccc2)o1)c1cc(-c2ccccc2)on1, COC(=O)C[C@@H]1C[C@H]2c3cc(N(C)C)ccc3O[C@H]2[C@@H](CO)O1, COc1ccc(OC)c(NC(=O)COC(=O)Cn2nnc(-c3ccccc3)n2)c1, COC(=O)c1[nH]c2cc(OC)c(OC)cc2c1NC(=O)Oc1ccccc1, C[C@@H]1CN([C@@H](C)CO)C(=O)c2cc(NC(=O)C3CCCCC3)ccc2O[C@@H](C)CCCCO[C@@H]1CN(C)C(=O)NC1CCCCC1, CC(C)NC(=O)N(C)C[C@H]1OCCCC[C@H](C)Oc2ccc(NC(=O)Cc3ccccc3)cc2C(=O)N([C@H](C)CO)C[C@H]1C, CC(C)NC(=O)Nc1ccc2c(c1)C(=O)N([C@H](C)CO)C[C@@H](C)[C@@H](CN(C)C(=O)Nc1ccccc1)OCCCC[C@@H](C)O2, C[C@H](CO)N1C[C@H](C)[C@H](CN(C)C(=O)Nc2cccc3ccccc23)OCCCC[C@H](C)Oc2ccc(NC(=O)CCCN(C)C)cc2C1=O, CC(C)NC(=O)Nc1ccc2c(c1)C(=O)N([C@@H](C)CO)C[C@H](C)[C@@H](CN(C)C)OCCCC[C@H](C)O2, C[C@@H]1CN([C@@H](C)CO)C(=O)c2cc(NC(=O)CCCN(C)C)ccc2O[C@@H](C)CCCCO[C@H]1CN(C)C(=O)Nc1cccc2ccccc12, O=C(c1cc(-c2ccccc2)on1)N1CCC(N2CCCC2)CC1, O=C(Nc1nc(-c2ccccc2)cs1)c1cc(-c2ccccc2)on1, COc1ccc(-c2cnc3c(c2)C(=O)N([C@@H](C)CO)C[C@H](C)[C@@H](CN(C)Cc2cccnc2)O3)cc1, C[C@@H]1CN([C@H](C)CO)C(=O)c2cccc(NC(=O)c3ccncc3)c2O[C@@H]1CN(C)Cc1ccc(-c2ccccc2)cc1, CNC[C@@H]1Oc2c(NS(=O)(=O)c3cccs3)cccc2C(=O)N([C@@H](C)CO)C[C@H]1C, C[C@@H]1CN([C@H](C)CO)C(=O)c2cc(NS(C)(=O)=O)ccc2O[C@@H]1CN(C)S(=O)(=O)c1ccc(F)cc1, COc1ccc(S(=O)(=O)Nc2ccc3c(c2)C(=O)N([C@H](C)CO)C[C@H](C)[C@H](CN(C)S(=O)(=O)c2ccc(C)cc2)O3)cc1, O=C(CN1CCCCCC1)Nc1ccccc1[N+](=O)[O-], Cc1nnc(NC(=O)CSc2nnc(CNC(=O)c3ccc(S(=O)(=O)N(C)C)cc3)o2)s1, CCN(CC(=O)NCc1cccs1)CC(=O)Nc1cccc(S(N)(=O)=O)c1, Cc1c(CC(=O)NCC(=O)NCC(=O)O)c(=O)oc2cc3oc4c(c3cc12)CCCC4, Cc1cc(F)ccc1NS(=O)(=O)c1cccc2nsnc12, CC(=O)NC1=NC(=O)/C(=C/c2cn(C(C)=O)nc2-c2ccccc2)S1, Cc1ccc(-c2nc(C)sc2CC(=O)NCc2ccco2)cc1, Cc1cc(=O)n(-c2ccc(O)cc2)[nH]1, O=C(NCC1CCCO1)c1onc(CSc2ccc(F)cc2)c1C(=O)O (stereo unspecified), Cc1cc(C)c(S(=O)(=O)N2CCCC2=O)c(C)c1N(C)S(C)(=O)=O, O=C(C[C@H]1C=C[C@@H](NC(=O)C2CC2)[C@@H](CO)O1)Nc1nccs1, Cc1[nH]n2c(=O)c3c(nc2c1-c1ccccc1)CCC3, COc1cc(/C=C2\S/C(=N/S(=O)(=O)c3ccccc3)NC2=O)c([N+](=O)[O-])cc1OC, COc1ccc(Cc2nnc(N/N=C(\C)c3ccccc3)[nH]c2=O)cc1OC, O=C(CSc1nnc(-c2ccccn2)o1)Nc1ccccc1C(F)(F)F, CN1CCN(C(=O)c2cc(-c3ccccc3)on2)CC1, O=C(c1cc(-c2ccccc2)on1)N1CCc2cccnc21
